Shown are actives, neighbours in structure and some others; about 17% of the full set was active somewhere.
HT1080 IDH1KD tx: toxicity to HT-1080 IDH1 knockdown cells (counter line); Potency, µM (series often up to 46.1 µM), hits mostly cytotoxic; AID 686971; hit rate 2% among 360,000; HT-1080 IDH1 knockdown viability, ATP luminescence, 48 h
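Knockdown cells (IDH1KD HT-1080) received compounds 2 h after plating at 750 cells/well and were kept 48 h at 37 °C in 5% FBS RPMI. A CellTiter-Glo luminescence read gave % activity for curve fitting.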
HepG2 tox: HepG2 cytotoxicity, counter-screen for TGF-b inhibitors | HepG2 CAGA-GFP viability, ATP luminescence, 18 h | Potency, µM (doses to about 46.1 µM), hits mostly cytotoxic | hit rate 0.76% among 410,000 | AID 588856
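CellTiter-Glo luminescence gave cytotoxicity after 18 hours at 37 degrees C. The cells were HepG2 CAGA-GFP in 1% FBS DMEM, stimulated with 500 pg/mL TGF-beta after compound addition. %Activity was normalised to no-cell wells (complete cell-killing) and DMSO (no toxicity), and curves were fitted and classified.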
DT40 TDP1 CPT: growth inhibition of DT40 Tdp1-/-;hTDP1 cells with camptothecin (screen for TDP1 inhibitors); chicken DT40 Tdp1-/-;hTDP1 cells + 20 nM CPT, ATP luminescence, 48 h; Potency, µM (highest dose often 46.2 µM), usual class: inhibitors; hit rate 12% among 420,000; AID 686979; further: nearly all actives have a fitted effect of over 55% in size
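Chicken DT40 Tdp1-/- cells complemented with human TDP1, 400 cells/well, exposed to compounds plus 20 nM camptothecin for at least 48 h at 37 C; viability read as ATP content by CellTiter-Glo luminescence.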
HT1080-NT tox: kills 2HG-producing HT-1080-NT fibrosarcoma cells. HT-1080-NT fibrosarcoma viability, CellTiter-Glo ATP luminescence, 48 h. Potency, µM (doses to about 46.1 µM), actives largely listed as cytotoxic. hit rate 1.6% among 360,000. AID 686970;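 further: NT is the 2HG producing partner of a matched IDH1 knockdown line; nearly all actives have a fitted effect of over 55% in size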
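Toxicity toward the 2HG-producing NT line was scored as %Activity, normalised to DMSO and no-cell wells, from CellTiter-Glo luminescence after 48 hours' treatment.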
TGFb inhibitor: inhibitors of TGF-b signaling | AID 588855 | Potency, µM (series often up to 46.1 µM), most hits filed as inhibitors | HepG2 CAGA-GFP TGF-b/SMAD3 reporter, GFP fluorescence, 18 h; TGF-beta stimulated, 500 pg/mL final | hit rate 1.2% among 410,000; further: nearly all actives have a fitted effect of over 65% in size
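GFP signal (ex488/em500-530) from TGF-beta-stimulated HEPG2 CAGA-GFP cells, 500 pg/mL final, 18 h at 37 degrees C in DMEM plus 1% FBS, normalized to unstimulated and DMSO-stimulated controls.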
DT40 TDP1 no CPT: qHTS for Inhibitors of human tyrosyl-DNA phosphodiesterase 1 (TDP1): qHTS in cells in absence of CPT; DT40 Tdp1-/- hTDP1 cells, no CPT, ATP luminescence, 48 h; Potency, µM (series often up to 46.2 µM), usual class: inhibitors; hit rate 15% among 420,000; further: nearly all actives have a fitted effect of over 55% in size
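Growth of hTDP1-complemented DT40 Tdp1-knockout cells is measured by ATP luminescence after at least 48 hr compound exposure at 37 °C, with DMSO substituting for the 20 nM CPT used in the parallel screen.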
Numbers stand for hits; 0 = inactive; ? = inconclusive; - = no result given; [ ] = remark or other dose. The call rests on the fitted dose curve; in most records, active means well fitted curve in the direction sought with a large enough effect; inconclusive means small, poorly fitted or top-dose-only effect, or another doubt; inactive means no such curve, though single readings can be large; an effect the other way counts as inactive or inconclusive.

SMILES | HT1080 IDH1KD tx | HepG2 tox | DT40 TDP1 CPT | HT1080-NT tox | TGFb inhibitor | DT40 TDP1 no CPT
Cc1ccc(CN2C(=O)CCC2(C)c2nnnn2-c2ccc3c(c2)OCCO3)cc1 (centres undefined) | 0 | - | 0 | 0 | - | ?
COc1ccc(C2=CCCCCC2)c(OC)c1OC | 0 | 0 | ? | 0 | 0 | ?
CC1CCc2cc(F)ccc2N1C(=O)c1ccc2c(c1)OCO2 (centres undefined) | 0 | 0 | ? | 0 | 0 | 15µM
CC(C)(C)c1ccc(-c2nc(C#N)c(NCCCn3ccnc3)o2)cc1 | 23µM | 0 | ? | 21µM | ? | ?
CC(=O)c1ccc(N2CCN(C(=O)c3cccs3)CC2)c(F)c1 | 0 | 0 | ? | 0 | 0 | ?
CCOC(=O)c1c(-c2ccccc2)csc1NC(=O)CCN1C(=O)c2ccccc2C1=O | 0 | 0 | 0 | 0 | 0 | ?
CCn1nc(C)c(/C=N/NC(=O)Cn2nc(C)cc2C)c1C | 0 | 0 | 0 | 0 | 0 | 0
CCc1ccc(-c2cc(C(=O)Nn3cnnc3)c3ccccc3n2)cc1 | 14µM | 8.9µM | 7.3µM | 10µM | ? | 13µM
COc1ccc(C2=CC(=O)C[C@H](COCc3ccccc3)N(C(=O)OC(C)(C)C)O2)cc1 | 0 | 0 | ? | 0 | ? | 18.4µM
CCOc1ccc(C(=O)Nc2ccccc2N2CCN(C(=O)c3ccccc3)CC2)cc1[N+](=O)[O-] | 0 | 0 | 7.3µM | 0 | 0 | 12µM
OCC(S)CS (centres undefined) | - | - | ? | - | - | 16.8µM
O=C(C[n+]1cccc2cc(Cl)ccc21)c1ccc(Br)cc1 | - | 0 | ? | - | ? | ?
COc1cccc(C(=O)N2CCc3cc(OC)c(OC)cc3C2COc2ccc3c(C)cc(=O)oc3c2)c1 (centres undefined) | - | 0 | ? | - | 0 | 10µM
CCN(CC(=O)Nc1ccc(NC(C)=O)cc1)C(=O)C1(c2ccc(Cl)cc2)CCC1 | 0 | 0 | 0 | 0 | 0 | ?
Cc1c(Br)cccc1NC(=O)C1(C)CCN1CCc1ccccc1 (centres undefined) | 0 | 0 | ? | 0 | ? | ?
COc1ccc(-c2n[nH]nc2C2=CC(=O)CC(C)(C)C2)cc1 | 0 | 0 | ? | 0 | 0 | ?
CCOC(=O)C1(Cc2ccccc2)CCN(Cc2ccc(C)s2)CC1 | 0 | 0 | ? | 0 | 0 | 23µM
COc1ccc(C2=NN(CC(=O)NCCCN(C)c3ccccc3)C(=O)CC2)cc1 | - | 0 | ? | - | 0 | 15µM
CCN(CCc1ccccc1)c1ccc2c(c1)C1CC2CCN1Cc1ccccc1 (centres undefined) | 0 | 0 | 6.5µM | 0 | 0 | 5.8µM
CN1CCc2nc3sc(C(=O)Nc4cccc(C#N)c4)c(N)c3cc2C1 | - | 0 | 21µM | - | ? | 8.2µM
O=C(NCCC(=O)N1CCN(C(=O)c2ccco2)CC1)c1ccc(Br)cc1 | 0 | 0 | 0 | 0 | 0 | 0
CC(C(=O)N1c2ccc(F)cc2CCC1C)N1C(=O)c2ccccc2C1=O (centres undefined) | 0 | 0 | 0 | 0 | 0 | 0
Cc1ccc(-c2nnn(CC(=O)N3CCCc4ccccc43)n2)cc1 | 0 | 0 | ? | 0 | 0 | 0
CCOP(=O)(OCC)c1nc(-c2ccc(Cl)cc2Cl)oc1N1CCCCC1 | 23µM | 0 | 12µM | 18µM | ? | 18µM
COc1ccc2nc(NC(=O)C3CCN(S(=O)(=O)c4cccnc4)CC3)sc2c1 | 0 | 0 | 12µM | 0 | 0 | 15µM
SMILES | HT1080 IDH1KD tx | HepG2 tox | DT40 TDP1 CPT | HT1080-NT tox | TGFb inhibitor | DT40 TDP1 no CPT
CCN1CCCC1CNC(=O)c1ccc2c(c1)N(Cc1ccccc1F)C(=O)c1ccccc1S2(=O)=O (centres undefined) | 0 | 0 | 0 | 0 | 0 | 0
COc1ccc2c(c1)CCc1c(C(=O)Nc3c(C)nn(Cc4ccc(C)cc4)c3C)noc1-2 | - | 0 | 10.3µM | - | ? | 9.2µM
COc1cccc(/C=N/NC(=O)c2c(-c3ccccc3)noc2C)c1OC | 0 | 0 | 0 | 0 | ? | 0
CCOCCCn1c(SCC(=O)Nc2ccccc2CC)nc2ccccc2c1=O | - | 0 | 16.4µM | - | ? | 16.4µM
Cc1cc(/C=c2\sc3nc4ccccc4n3c2=O)c(C)n1-c1ccc(C(=O)O)cc1 | 0 | 0 | 13µM | 0 | ? | 13µM
C[C@H]1CN([C@@H](C)CO)C(=O)Cc2cc(NC(=O)C3CC3)ccc2O[C@H]1CN(C)Cc1ccc(Oc2ccccc2)cc1 | 0 | 0 | ? | ? | ? | ?
COc1ccc(CCNc2nc(-c3ccccn3)cs2)cc1OC | 0 | 0 | 16µM | ? | 0 | 12µM
CN(CCOc1ccccc1)CC(O)COc1ccccc1 (centres undefined) | 0 | 0 | ? | 0 | 0 | ?
CCOC(=O)C1=CCN(S(=O)(=O)c2cccc(Cl)c2)C1c1ccccc1 (centres undefined) | 0 | 0 | ? | 0 | ? | ?
Fc1cccc(F)c1[B-](F)(F)F | 0 | 0 | ? | 0 | 0 | 0
COc1ccc(C(C)(O)c2nc(-c3ccccc3OC)cs2)cc1 (centres undefined) | 16.4µM | 0 | 9.2µM | ? | 0 | 13µM
CN(C1=NC(=O)C(CC(=O)Nc2ccc(Br)cc2)S1)c1ccc(O)cc1 (centres undefined) | 7.9µM | 0 | ? | ? | ? | ?
CC(=O)c1ccc(C(=O)Nc2nnc(-c3ccc(Cl)cc3)o2)cc1 | ? | 0 | 9.2µM | ? | 0 | 9.2µM
CCOC(=O)C1CCN(Cc2ccc(OCc3ccccc3)cc2)CC1 | 0 | 0 | 0 | 0 | 0 | 0
O=C(CSc1nc2ccccc2o1)Nc1nccs1 | 0 | 0 | 0 | 0 | 0 | 0
Nc1nc2[nH]c(=S)[nH]c2c(=O)[nH]1 | - | 0 | 0 | - | 0 | 0
Cc1onc(-c2ccccc2)c1-c1nnc(CN2CCN(S(=O)(=O)c3ccccc3)CC2)o1 | 0 | 0 | 15µM | 0 | 0 | 16µM
CSc1ccccc1C(=O)N(C)C(c1ccccc1)c1ccccc1 | ? | 0 | ? | 0 | ? | ?
CC(C)Cc1nc2sc3c(c2c(=O)n1N)CC(C(C)C)OC3 (centres undefined) | ? | 0 | 16µM | 0 | 0 | 2.6µM
CCC(CO)Oc1cc(NCc2ccc(Cl)cc2)c2ncn(C(C)C)c2c1 (centres undefined) | 0 | 0 | ? | 0 | ? | ?
Cc1cc(C)c2nc(NCCCNC(=S)NCCCN(C)C)c(C#N)cc2c1 | ? | 0 | 5.8µM | ? | ? | 5.8µM
Cc1ccc(Cl)cc1N1CCN(C(=O)CSc2cc(=O)n(C)c3ccccc23)CC1 | - | 0 | 15µM | - | 0 | 7.3µM
Cc1ccccc1CN1CCc2nnc(C(C)NC(=O)C3CCN(C)CC3)n2CC1 (centres undefined) | - | - | 0 | - | - | 0
CCN1CCN(CC(=O)n2c3c(c4ccccc42)CC(C)CC3)CC1 (centres undefined) | 0[9.24 µM] | 0 | ? | ? | 0 | 18.4µM
Cc1ccc(S(=O)(=O)N(CC2CO2)c2ccccc2[N+](=O)[O-])cc1 (centres undefined) | 0 | 0 | 12µM | 0 | 0 | ?
CCn1c(SCC(N)=O)nnc1-c1cc2c(C)nn(-c3ccccc3)c2s1 | 0 | 0 | ? | 0 | 0 | 29µM
